Key:
Assay in all cases: PBM binding z-score (relative to random genomic background probes); higher = stronger binding; sequences stand for … in GC…GCGATTGACAGCGTAGAATGAAGG
[1] = tested on: PPARg:RXRa DBDmut IVT, anti-RXR (DBD mutation: RXRa K156A/R161A, NR concentration 270 nM, RXRa partner concentration 90 nM)
Method in brief: (§1)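 Binding z-scores were set against random background probes. The data came from custom Agilent 4×180K protein-binding microarrays carrying double-stranded probes with 34-nt variable regions, incubated 1 h with ligand-free nuclear receptor dimers. Partner-specific antibodies detected binding, and scanned fluorescence was regression-normalized.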

[2] = tested on: PPARg:RXRa IVT, anti-PPARg (NR concentration 270 nM, RXRa partner concentration 90 nM)
Method in brief: as §1

[3] = tested on: PPARg homodimer (NR concentration 180 nM)
Method in brief: as §1

[4] = tested on: PXR:RXRa (NR concentration 270 nM, RXRa partner concentration 90 nM)
Method in brief: as §1

[5] = tested on: PXR homodimer (NR concentration 270 nM)
Method in brief: as §1

[6] = tested on: RARa:RXR (NR concentration 270 nM, RXRa partner concentration 90 nM)
Method in brief: as §1

[7] = tested on: RARa homodimer (NR concentration 270 nM)
Method in brief: as §1

[8] = tested on: RARb:RXRa (NR concentration 270 nM, RXRa partner concentration 90 nM)
Method in brief: as §1

[9] = tested on: RARb homodimer (NR concentration 270 nM)
Method in brief: as §1

[10] = tested on: RARg:RXRa (NR concentration 270 nM, RXRa partner concentration 90 nM)
Method in brief: as §1

[11] = tested on: RARg homodimer (NR concentration 270 nM)
Method in brief: as §1

[12] = tested on: RXRa DBDmut IVT, anti-RXR (DBD mutation: RXRa K156A/R161A, NR concentration 90 nM)
Method in brief: as §1

[13] = tested on: RXRa homodimer (NR concentration 180 nM)
Method in brief: as §1

[14] = tested on: THRa:RXRa (NR concentration 90 nM, RXRa partner concentration 90 nM)
Method in brief: as §1

[15] = tested on: THRa homodimer (NR concentration 90 nM)
Method in brief: as §1

[16] = tested on: VDR homodimer (NR concentration 270 nM)
Method in brief: as §1

Sequence | PBM binding z-score [1] | PBM binding z-score [2] | PBM binding z-score [3] | PBM binding z-score [4] | PBM binding z-score [5] | PBM binding z-score [6] | PBM binding z-score [7] | PBM binding z-score [8] | PBM binding z-score [9] | PBM binding z-score [10] | PBM binding z-score [11] | PBM binding z-score [12] | PBM binding z-score [13] | PBM binding z-score [14] | PBM binding z-score [15] | PBM binding z-score [16]
CTATGTAGGTTAAGGGGGTCATTCAGTTTGAAAG | 7.67 | 7.74 | 3.66 | 6.09 | 11.4 | 5.93 | 1.81 | 3.73 | 3.93 | 5.34 | 4 | 2.56 | 6.26 | 3.95 | 2.19 | 4.98
CCGAGTAGGTTACGAGGGGACATTCAGTGCGAAT | 4.84 | 4.14 | 1.04 | 2.82 | 2.23 | 0.995 | 0.101 | 1.42 | 1.22 | 1.25 | 1.25 | 0.594 | 0.907 | 4.11 | 0.165 | 1.46
TCGAGTAAGTTACGGGGGCATTCAGGGATGAAGA | 1.55 | 3.02 | 0.93 | 2.63 | 1.19 | 2.22 | 0.119 | 1.34 | 1.15 | 1.48 | 0.746 | 1.48 | 1.4 | 3.54 | 0.682 | 3.03
CTATGTAGGTTCAGGGGGTCATTCAGTTTGAAAG | 3.32 | 4.65 | 3.3 | 6.29 | 10.6 | 6.89 | 2.03 | 3.59 | 3.91 | 5.72 | 3.84 | 3.68 | 7.14 | 3.7 | 2.11 | 6.83
CCGAGTAGATTACGAGGGGGCATTCAGTGCGAAT | 0.434 | 0.871 | 0.638 | 2.73 | 3.64 | 1.79 | -0.0773 | 0.973 | 1.12 | 1.31 | 0.84 | 1.36 | 0.919 | 1.85 | -0.0543 | 3.03
TCGAGTAGGTTACGGGGGCAGTCAGGGATGAAGA | 5 | 5.6 | 2.04 | 2.33 | 1.2 | 2.43 | 0.156 | 2.36 | 2.06 | 2.82 | 2.3 | 1 | 2.21 | 2.81 | 1 | 1.25
CTATGTAGGTTTAGGGGGTCATTCAGTTTGAAAG | 3.47 | 4.95 | 3.1 | 5.4 | 9.15 | 5.1 | 1.56 | 2.93 | 3.42 | 4.23 | 3.14 | 2.35 | 4.8 | 3.52 | 1.9 | 5.35
